The record followed here is PubChem BioAssay.

In experiment [1] the test system is Human papillomavirus type 1a protein E7 (residues 44-93). The experiment in a line: small molecules binding HPV E7 44-93 – biochemical, small-molecule microarray, residues 44-93, 635 nm fluorescence, primary screen (AID 1108).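 Also: E7 fragment applied at 1 µg/mL in TBST for 1 h at 4 C; score combines spot fluorescence with its signal to noise ratio.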 The following applies: fluorescence 635 nm, higher = more signal.
A short description of experiment [2]: hepatitis C replication reporter changes, two-sided – Huh7 cells, luciferase reporter, HCV replication inhibitor project, primary screen (AID 1109).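 Also: huh7 hepatoma cells harbouring a luciferase neomycin HCV replicon reporter; luciferase luminescence as measure of HCV replicon replication; test concentration not given here.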 The following applies: Huh7 HCV replicon luciferase reporter, 48 h; higher = more signal. (In general: A reporter such as luciferase makes a cellular process visible.)
In experiment [3] the target is Left-right determination factor 2 (Homo sapiens) (UniProt O00292). The experiment in a line: small molecules binding LEFTY2 protein – biochemical, small-molecule microarray, 635 nm fluorescence scan, primary screen (AID 1110). The following applies: higher = more signal.
Experiment [4] concerns the target Calmodulin-1 (Homo sapiens) (UniProt P0DP23). Put plainly: small molecules binding calmodulin-1 with EGTA – biochemical, small-molecule microarray, Cy5-labelled CALM1, profiling panel (AID 1111).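 Also: labelled calmodulin applied in Tris saline Tween buffer holding calcium plus EGTA and DTT.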 The following applies: Cy5-CALM1 binding fluorescence, higher = more signal.
For experiment [5] the target is unchanged. Put plainly: small molecules binding Ca-loaded calmodulin-1 – biochemical, small-molecule microarray, Cy5-labelled CALM1, plus calcium, artefact control for SMM control-protein annotation, profiling panel (AID 1112).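 Also: score merges spot fluorescence with signal to noise from triplicate slides.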 As to conditions: Cy5-CALM1 binding fluorescence, higher = more signal.
A short description of experiment [6]: probe aWnt5a binding to arrayed compounds – biochemical, biotinylated probe, 635/667 nm fluorescence, primary screen (AID 1113).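 Also: score merges 667 nm fluorescence intensity with signal-to-noise per printed feature.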 The following applies: small-molecule microarray, higher = more signal.
A short description of experiment [7]: probe aShh binding to arrayed compounds – biochemical, biotinylated probe, 635/667 nm fluorescence, primary screen (AID 1114).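 Also: probe is biotin-labelled aShh protein from a stem cell growth factor screen; measures binding of labelled protein to compounds printed on the slide; score merges feature fluorescence at 667 nm with signal-to-noise.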 As to conditions: small-molecule microarray, higher = more signal.
The nature of experiment [8]: probe aNog binding to arrayed compounds – biochemical, biotinylated probe, 635/667 nm fluorescence, primary screen (AID 1115).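 Also: probe is biotinylated aNog protein used at 0.15 µg/mL for 1 h at 4 C; z-score combines 667 nm fluorescence of each spot with its signal to noise.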 As to conditions: small-molecule microarray, higher = more signal.
The target of experiment [9] is Torsin-1A-interacting protein 1 (Homo sapiens) (UniProt Q5JTV8). Put plainly: compound microarray binding of lysate hLAP1 – cell lysate, small-molecule microarray, COS7 lysate, 635/667 nm fluorescence, primary screen (AID 1116). As to conditions: 635 nm fluorescence, higher = more signal.
The target in experiment [10] is Alpha-bungarotoxin (Bungarus multicinctus) (UniProt P60615). Put plainly: compounds binding labelled alpha-BTX control protein – biochemical, small-molecule microarray, Alexa647 label, 635/667 nm fluorescence, artefact control for SMM control protein annotation, profiling panel (AID 1117). As to conditions: alpha-BTX-A647 binding fluorescence, higher = more signal.
Chain of Alpha-bungarotoxin (Bungarus multicinctus) (P60615 whole entry, looked up): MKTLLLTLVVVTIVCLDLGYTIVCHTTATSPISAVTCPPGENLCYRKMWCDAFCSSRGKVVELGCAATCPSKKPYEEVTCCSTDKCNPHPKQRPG

Chain of Torsin-1A-interacting protein 1 (Homo sapiens) (Q5JTV8 whole entry, looked up): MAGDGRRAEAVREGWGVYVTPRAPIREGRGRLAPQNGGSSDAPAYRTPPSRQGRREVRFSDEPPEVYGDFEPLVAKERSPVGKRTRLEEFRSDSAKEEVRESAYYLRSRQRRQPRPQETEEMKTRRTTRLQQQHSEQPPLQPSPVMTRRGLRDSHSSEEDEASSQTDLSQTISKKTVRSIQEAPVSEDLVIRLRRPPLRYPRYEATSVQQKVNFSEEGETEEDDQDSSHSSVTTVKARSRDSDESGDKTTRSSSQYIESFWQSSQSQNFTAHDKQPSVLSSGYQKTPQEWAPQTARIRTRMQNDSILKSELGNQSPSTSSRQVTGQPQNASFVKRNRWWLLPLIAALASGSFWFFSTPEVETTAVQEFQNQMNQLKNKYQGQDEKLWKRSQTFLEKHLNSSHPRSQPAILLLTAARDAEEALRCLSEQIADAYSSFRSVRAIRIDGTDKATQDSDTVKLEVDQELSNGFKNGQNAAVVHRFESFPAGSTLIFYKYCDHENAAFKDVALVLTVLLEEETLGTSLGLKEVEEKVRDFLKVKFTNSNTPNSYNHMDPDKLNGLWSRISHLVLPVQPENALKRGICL
Chain of Left-right determination factor 2 (Homo sapiens) (O00292 whole entry, looked up): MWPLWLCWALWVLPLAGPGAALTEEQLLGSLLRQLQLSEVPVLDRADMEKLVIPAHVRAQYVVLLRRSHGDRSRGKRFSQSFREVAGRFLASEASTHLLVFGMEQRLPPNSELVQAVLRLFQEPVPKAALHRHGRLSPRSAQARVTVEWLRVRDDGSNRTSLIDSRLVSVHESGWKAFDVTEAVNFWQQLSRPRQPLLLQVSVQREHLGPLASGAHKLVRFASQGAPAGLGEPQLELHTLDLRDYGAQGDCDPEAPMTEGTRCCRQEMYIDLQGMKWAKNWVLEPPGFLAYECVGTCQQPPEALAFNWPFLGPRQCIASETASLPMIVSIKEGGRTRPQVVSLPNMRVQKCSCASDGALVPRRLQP

For `COC(=O)CC=C[C@@H](C)[C@@H](C=NOC[C@@H](O)COCc1ccco1)OC`, the composite z-score in experiment [1] was 0.134; in experiment [3] it was 0.999; in [4] it was -0.809; in [5] it was -2.21; in experiment [6] it was -0.172; in [7], -0.243. Further, the composite z-score in [8] was -0.353; in experiment [9], 0.329; in experiment [10] it was -0.741. The molecule also registered a z-score in [2] of 0.674.
For the molecule `COC(=O)[C@@H]1CC[C@H](C)[C@@H](c2ccc(C)cc2)N1C(=O)c1ccc(C=NOC[C@@H](O)[C@H]2O[C@@H]3OC(C)(C)O[C@@H]3[C@H]2O)cc1`, the composite z-score in experiment [1] was 1.15; in experiment [3] it was 0.414; in [4], 0.504; in [5] it was -0.12; in [6], -0.117; in experiment [7], -0.0709. In addition, the composite z-score in experiment [8] was -0.168; in experiment [9], 0.555; in experiment [10], 0.776. This molecule registered a z-score in experiment [2] of -0.447.
`COC(=O)[C@H](C)NC(=O)CC=C[C@@H](C)[C@@H]1C=C[C@H](O)[C@@H](CO)O1`: the composite z-score in experiment [1] is 0.075; in experiment [3] it was 1.14; in experiment [4], -0.698; in experiment [5], -1.35; in experiment [6], -0.0799; in experiment [7], -0.0474. For the same molecule, the composite z-score in [8] was -0.0926; in experiment [9] it was 0.326; in [10], -0.392. In experiment [2], this molecule displayed a z-score of -0.0833.
Regarding `C#CCCCON=C1[C@H]2CCn3c(=O)n(Cc4cc5c(cc4Cl)OCO5)c(=O)n3[C@H]2[C@H](O)[C@@H]2O[C@H]12`, the composite z-score was 0.493 in [1]; 0.711 in experiment [3]; -0.692 in experiment [4]; -1.22 in experiment [5]; -0.129 in experiment [6]; -0.273 in experiment [7]. Moreover, the composite z-score in experiment [8] was -0.162; in experiment [9], 0.526; in experiment [10], 0.499. The z-score in experiment [2] was determined as 0.113.
On to `COC(=O)[C@@H]1CC[C@H](C)[C@@H](c2ccc(Br)cc2)N1C[C@@H](O)CN=[N+]=[N-]`, for which the composite z-score in experiment [1] is 0.29; in experiment [3] it was 0.445; in [4], -0.178; in experiment [5], -0.437; in experiment [6] it was -0.0403; in experiment [7], 0.0494. Moreover, the figures for the composite z-score in experiment [8], in experiment [9] and in experiment [10] were -0.0103, 0.289 and -0.291, respectively. Besides, in experiment [2], the z-score was -0.779.
`C=CC[C@@H]1C=C[C@H](Oc2ccc(C)cc2)[C@@H](COC(=O)NCc2cccc3ccccc23)O1`: the composite z-score in experiment [1] was 0.286; in experiment [3] it was 0.129; in experiment [4], -0.716; in [5] it was -0.547; in experiment [6], -0.0271; in experiment [7] it was -0.0793. For the same molecule, the composite z-score in [8] is -0.0496; in experiment [9], 0.0431; in [10], -0.212. The z-score in experiment [2] is -2.78.
`COc1ccc(COC(=O)NN=C2C[C@@H](O)[C@@H](O)[C@@H]3[C@@H]4C(=O)N(C[C@@H]5CCCO5)C(=O)[C@@H]4CC[C@@H]23)cc1`: the composite z-score was 0.222 in experiment [1]; 0.179 in experiment [3]; 0.342 in experiment [4]; -0.636 in experiment [5]; -0.172 in experiment [6]; -0.0793 in experiment [7]. Besides, the composite z-score was -0.0496 in [8], 0.411 in experiment [9] and 0.915 in experiment [10]. The same molecule gave a z-score in experiment [2] of 0.778.
Turning to `CCOC(=O)[C@H](Cc1ccccc1)NC(=O)CCC1CC(OC(=O)NCCc2ccc(F)cc2)CC2(CCCC(COC(=O)NCCC(C)C)O2)O1` (stereo not given in full), the composite z-score was 1.4 in [1]; 0.676 in experiment [3]; -0.0594 in experiment [4]; -0.478 in experiment [5]; -0.164 in [6]; -0.253 in [7]. Moreover, the values for the composite z-score in [8], in experiment [9] and in [10] were -0.0524, 0.523 and 0.633, respectively. Besides, the z-score in experiment [2] was -0.833.
As to `CCOC(=O)CCN1C(=O)[C@H]2[C@H]3[C@H](O)[C@H](O)CC(=NNC(=O)OCC)[C@H]3CC[C@H]2C1=O`, the composite z-score in experiment [1] is -0.0248; in experiment [3] it was 0.679; in experiment [4], -0.842; in experiment [5] it was -1.67; in experiment [6], -0.1; in [7], -0.0626. In addition, the composite z-score in experiment [8] is 0.121; in [9], -0.0184; in experiment [10], -0.798. The z-score in [2] is -2.37.
As to `C[C@@H]1CC[C@H]2C(=O)N3[C@@H](CC[C@@H](C)[C@@H]3c3ccc(Br)cc3)C(=O)N2[C@H]1c1ccc(Br)cc1`, the composite z-score in experiment [1] was -0.0146; in experiment [3], 0.31; in experiment [4], -0.209; in [5], -0.188; in [6], -0.105; in experiment [7] it was -0.138. Further, the composite z-score was -0.113 in [8], 0.08 in [9] and 0.371 in experiment [10]. In addition, the z-score in [2] was -1.82.
Take `CCOC(=O)NN=C1C[C@@H](O)[C@@H](O)[C@@H]2[C@@H]3C(=O)N(CC)C(=O)[C@@H]3CC[C@H]12`: the composite z-score in experiment [1] is -0.307; in experiment [3] it was 0.346; in experiment [4], -0.317; in [5], -0.325; in experiment [6], -0.176; in experiment [7], -0.0813. The composite z-score in experiment [8] is -0.244; in [9], 0.0626; in experiment [10], -0.113. In addition, the z-score in [2] came out at 0.276.
For the molecule `COc1ccc(O[C@H]2C=C[C@@H](c3ccccc3)O[C@@H]2CON=C2c3cc(OC)ccc3O[C@H](c3cccc(OC)c3)[C@H]2O)cc1`, the composite z-score in experiment [1] is -0.382; in [3] it was 0.804; in [4], -0.0756; in experiment [5], 0.335; in experiment [6], -0.0735; in [7], 0.296. Besides, the results for the composite z-score in experiment [8], in experiment [9] and in experiment [10] were -0.106, 0.399 and 0.328, respectively. Moreover, the z-score in [2] was -1.78.
With `CCN1C(=O)[C@H]2[C@H]3[C@H](O)[C@H](O)CC(=NO[C@H](C)c4cn([C@H](CO)Cc5ccccc5)nn4)[C@@H]3CC[C@H]2C1=O`, the composite z-score in experiment [1] was 0.485; in experiment [3], 0.741; in experiment [4], 0.782; in experiment [5] it was -0.0865; in experiment [6], -0.0573; in [7] it was -0.358. Moreover, the composite z-score in [8] turned out to be 0.202; in experiment [9], 0.476; in experiment [10], 1.29. In [2], this molecule returned a z-score of -1.02.
For the molecule `COc1ccc2c(c1)O[C@@H](c1cccc(C(F)(F)F)c1)[C@H](O)C2=O`, the composite z-score in experiment [1] was 0.368; in experiment [3] it was 0.428; in experiment [4], 0.172; in experiment [5], -0.427; in experiment [6] it was -0.172; in experiment [7], -0.304. For the same molecule, the figures for the composite z-score in experiment [8], in experiment [9] and in experiment [10] were -0.0496, 0.342 and 0.375, respectively. The molecule further gave a z-score in experiment [2] of 1.18.
With `Cc1ccc(S(=O)(=O)N[C@@H]2COC(=O)CC=C[C@@H](C)[C@H](NS(=O)(=O)c3ccc(C)cc3)COC(=O)[C@H](C)NC(=O)CC=C[C@H]2C)cc1`, the composite z-score in experiment [1] was -1.64; in experiment [3], 0.846; in [4], -0.683; in experiment [5] it was -0.951; in experiment [6], -0.194; in experiment [7] it was -0.221. The figures for the composite z-score in experiment [8], in experiment [9] and in experiment [10] were 0.122, -0.123 and -0.621, respectively. Moreover, the z-score in experiment [2] came out at 0.311.
As to `CCN1C(=O)[C@H]2[C@H]3[C@H](O)[C@H](O)CC(=NOCC(C)C)[C@H]3CC[C@H]2C1=O`, the composite z-score was -0.0775 in experiment [1]; 0.535 in experiment [3]; -0.185 in experiment [4]; -0.987 in experiment [5]; -0.0542 in experiment [6]; -0.138 in experiment [7]. Moreover, the results for the composite z-score in experiment [8], in experiment [9] and in experiment [10] were -0.238, 0.152 and -0.14, respectively. Further, in experiment [2], the z-score stood at 0.295.
For the molecule `C=C(C)C(=O)OC[C@H]1CN2[C@@H](CC[C@@H](C)[C@@H]2c2ccc(Br)cc2)C(=O)O1`, the composite z-score in [1] is 0.33; in experiment [3] it was 0.373; in experiment [4], -0.562; in experiment [5], -0.395; in experiment [6], -0.178; in experiment [7], -0.0553. Moreover, the results for the composite z-score in experiment [8], in experiment [9] and in [10] were -0.353, -0.273 and 0.534, respectively. In experiment [2], this molecule yielded a z-score of 1.25.
